{"source": "PubChem BioAssay (EPA / NIEHS)", "key": {"[1]": {"assay": "CLD_ACTIN_6hr: CellzDirect (CLD) Gene Expression Assay for Baseline Control (Actin) at 6 hours (AID 2283676; active = hit-call score of the fitted dose curve at least 0.9, where 1 is the maximum;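 also: active means increased actin mRNA relative to DMSO vehicle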)", "summary_of_the_method": "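Baseline actin transcript level measured by qNPA (S1 nuclease protection, chemiluminescence) in human hepatocyte cultures 6 h after chemical exposure; 0.2% DMSO vehicle as reference, cytotoxicity noted from morphology.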"}, "[2]": {"read-out": "Cytochrome P450 2B6 (Homo sapiens) (UniProt P20813)", "assay": "CLD_CYP2B6_6hr: CellzDirect (CLD) Gene Expression Assay for xenobiotic metabolism (CYP2B6) at 6 hours (AID 2283677; active = hit-call score of the fitted dose curve at least 0.9, where 1 is the maximum;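 also: actives raise CYP2B6 transcript above DMSO baseline so AC50 marks an inducer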)", "summary_of_the_method": "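CYP2B6 transcript levels, read by chemiluminescent qNPA, were fitted for increase versus DMSO baseline; cultured human liver hepatocytes from two donor preparations were harvested 6 h after exposure to test chemicals at multiple concentrations.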"}, "[3]": {"read-out": "Cytochrome P450 2C19 (Homo sapiens) (UniProt P33261)", "assay": "CLD_CYP2C19_6hr: CellzDirect (CLD) Gene Expression Assay for xenobiotic metabolism (CYP2C19) at 6 hours (AID 2283678; active = hit-call score of the fitted dose curve at least 0.9, where 1 is the maximum)", "summary_of_the_method": "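CYP2C19 transcript induction was quantified by quantitative nuclease protection assay with chemiluminescent read-out, 6 h after dosing. Cells were primary human hepatocytes from two donor preparations, given fresh dosing solutions daily in 0.2% DMSO vehicle. Activity was relative to DMSO.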"}, "[4]": {"assay": "CCTE_Padilla_ZF_144hpf_TERATOSCORE: (Legacy) CCTE's 144 Hour Post-fertilization zebrafish Assay Teratoscore, Padilla Lab (AID 2283679);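 as to AC50: zebrafish embryos with chorions exposed by immersion from 6-8 hpf to 5 dpf with daily renewal; teratogenicity score from eye scoring of death hatching and malformations at 144 hpf; higher score means more developmental defects relative to DMSO baseline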", "summary_of_the_method": "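Larvae scored by eye at 144 hpf for death, hatching and malformations after a day in clean Hanks'. Before that, daily-renewed exposure at 80 uM (0.4% DMSO, 26C) from roughly 6-8 hpf through 5 dpf, 4 embryos per chemical.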"}, "[5]": {"read-out": "Cytochrome P450 3A4 (Homo sapiens) (UniProt P08684)", "assay": "CLD_CYP3A4_6hr: CellzDirect (CLD) Gene Expression Assay for xenobiotic metabolism (CYP3A4) at 6 hours (AID 2283680; active = hit-call score of the fitted dose curve at least 0.9, where 1 is the maximum)", "summary_of_the_method": "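CYP3A4 mRNA induction, 6 h after dosing of cultured primary human hepatocytes from two donors, read by quantitative nuclease protection (qNPA, chemiluminescence). Vehicle 0.2% DMSO as baseline; morphology-based cytotoxicity annotated yes/no.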"}, "[6]": {"read-out": "Glyceraldehyde-3-phosphate dehydrogenase (Homo sapiens) (UniProt P04406)", "assay": "CLD_GAPDH_6hr: CellzDirect (CLD) Gene Expression Assay for Baseline Control (Glyceraldehyde 3-phosphate dehydrogenase) at 6 hours (AID 2283681; active = hit-call score of the fitted dose curve at least 0.9, where 1 is the maximum;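 also: active means increased signal relative to DMSO vehicle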)", "summary_of_the_method": "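GAPDH baseline-control readout from qNPA (S1 nuclease digestion, probe hybridization, chemiluminescence) in lysates of cultured human hepatocytes harvested 6 h post-dosing. Chemicals tested at multiple concentrations versus 0.2% DMSO vehicle; microscopy-based cytotoxicity flagged yes/no.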"}, "[7]": {"read-out": "HMG-CoA synthase (HMGCS2), HMGCS2 (gene 3158)", "assay": "CLD_HMGCS2_6hr: CellzDirect (CLD) Gene Expression Assay for HMG-CoA synthase (HMGCS2) at 6 hours (AID 2283682; active = hit-call score of the fitted dose curve at least 0.9, where 1 is the maximum)", "summary_of_the_method": "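HMGCS2 transcript induction read by quantitative nuclease protection with chemiluminescence, 6 h after dosing of primary human hepatocytes. Baseline was 0.2% DMSO vehicle; phase-contrast morphology gave a yes/no cytotoxicity annotation.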"}, "[8]": {"read-out": "xenobiotic metabolism (CYP1A2), CYP1A2 (gene 1544)", "assay": "CLD_CYP1A2_24hr: CellzDirect (CLD) Gene Expression Assay for xenobiotic metabolism (CYP1A2) at 24 hours (AID 2283683; active = hit-call score of the fitted dose curve at least 0.9, where 1 is the maximum)", "summary_of_the_method": "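CYP1A2 mRNA induction measured by quantitative nuclease protection (chemiluminescent) in human primary hepatocytes 24 h after multi-concentration chemical dosing with daily fresh solutions. DMSO (0.2%) baseline; positive-direction fitting; morphology-based cytotoxicity noted.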"}}, "note": "Results filed as inconclusive are left out. Activity calls are given as the source filed them. The calls were made as follows, unless noted: active = hit-call score of the fitted dose curve at least 0.9, where 1 is the maximum; inactive = score below 0.9.", "data": [{"smiles": "CCNc1nc(NC(C)C)nc(SC)n1", "values": [{"measurement": "outcome", "setting": "[1]", "value": "inactive"}, {"measurement": "AC50", "setting": "[2]", "value": "1 µM (active)"}, {"measurement": "outcome", "setting": "[3]", "value": "inactive"}, {"measurement": "AC50", "setting": "[4]", "value": "149 µM (active)"}, {"measurement": "AC50", "setting": "[5]", "value": "1.79 µM (active)"}, {"measurement": "outcome", "setting": "[6]", "value": "inactive"}, {"measurement": "outcome", "setting": "[7]", "value": "inactive"}, {"measurement": "AC50", "setting": "[8]", "value": "1.29 µM (active)"}]}, {"smiles": "CCOC(=O)C(O)(c1ccc(Cl)cc1)c1ccc(Cl)cc1", "values": [{"measurement": "AC50", "setting": "[4]", "value": "1.71 µM (active)"}]}, {"smiles": "CC(c1ccc(O)cc1)(c1ccc(O)cc1)c1ccc(O)cc1", "values": [{"measurement": "outcome", "setting": "[4]", "value": "inactive"}]}, {"smiles": "CC#Cc1cc(C)nc(Nc2ccccc2)n1", "values": [{"measurement": "AC50", "setting": "[4]", "value": "33.4 µM (active)"}]}, {"smiles": "Cc1cc(O)ccc1Cl", "values": [{"measurement": "AC50", "setting": "[4]", "value": "112 µM (active)"}]}, {"smiles": "O=S(=O)(O)C(F)(F)C(F)(F)C(F)(F)C(F)(F)C(F)(F)C(F)(F)F", "values": [{"measurement": "AC50", "setting": "[4]", "value": "123 µM (active)"}]}, {"smiles": "ClC1=C(Cl)[C@]2(Cl)[C@@H]3[C@H]4C[C@H]([C@@H]5O[C@H]45)[C@@H]3[C@@]1(Cl)C2(Cl)Cl", "values": [{"measurement": "AC50", "setting": "[4]", "value": "0.00973 µM (active)"}]}, {"smiles": "CCCCCCCCOC(=O)c1ccccc1C(=O)OCCCCCCCC", "values": [{"measurement": "outcome", "setting": "[4]", "value": "inactive"}]}]}
